# ± gives the standard deviation of the averaged measurements.
# Test system: (4S)-cis-verbenol A-neuron OSN class
# Experiment: net action potential response of A-neuron (blank-subtracted) (spikes/s (Hz)); higher = stronger excitation
# Details: 10 µg on filter paper; neuron: A neuron (large spike amplitude)
# Experimental: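 Single sensillum recordings from antennal olfactory sensilla of live adult Ips typographus. Each compound was 10 µg in paraffin oil on filter paper, delivered as a 0.5 s puff. Net response = spikes in the first 0.5 s of response minus the 0.5 s pre-stimulus count, doubled to give Hz, with blank response subtracted. Values are for the large-spike A-neuron class of each of seven sensillum types that co-house the lanierone B-neuron; N = 1-4 sensilla, averaged.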
row,Compound,net action potential response
1,CC/C=C/CCO,2.67 ± 7
2,CC1=C[C@@H](O)[C@H]2C[C@@H]1C2(C)C [(-)-trans-Verbenol],52.7 ± 13
3,CCCCCCO [1-Hexanol],-1.33 ± 4.6
4,CCC(C)CO (racemic) [(±)-2-Methyl-1-butanol],-1.33 ± 4.2
5,OCCc1ccccc1 [2-Phenylethanol],-2 ± 6.9
6,Cc1ccc(C(C)C)cc1 [p-Cymene],-2 ± 4
7,CC12CCC(CC1=O)C2(C)C (racemic) [(±)-Camphor],-2.67 ± 8.1
8,CC(C)=CCC/C(C)=C/C=O [Citral (E/Z mix)],0 ± 3.5
9,CC1=CCC(C(C)C)=CC1 [γ-Terpinene],-5.33 ± 4.2
10,C[C@@H]1C(=O)C[C@H]2C[C@@H]1C2(C)C [(+)-Isopinocamphone],-0.667 ± 4.6
11,COc1ccc(C)cc1 [4-Methyl anisole],4.67 ± 4.6
12,CC/C=C\CCO,-0.667 ± 3.1
13,"CC12CCC(CC1)C(C)(C)O2 [1,8-Cineole]",1.33 ± 4.2
14,C=Cc1ccccc1 [Styrene],1.33 ± 9
15,CC1=CCC2CC1C2(C)C (stereo not drawn) [(-)-α-Pinene],-2.67 ± 3.1
16,C=CC(O)CCCCC (racemic) [(±)-1-Octen-3-ol],2.67 ± 3.1
17,CC(=O)CC/C=C(\C)CCC=C(C)C [Geranylacetone],3.33 ± 6.1
18,CCC/C=C\CO,1.33 ± 4.2
19,CC(=O)c1ccccc1 [Acetophenone],0.667 ± 1.1
20,CCc1ccc(O)c(OC)c1 [4-Ethylguaiacol],2 ± 6

row,Compound,net action potential response
1,CC(C)CCO [3-Methyl-1-butanol],6 ± 7.2
2,CCCCCC(O)CC (racemic) [(±)-3-Octanol],-6.67 ± 1.1
3,CC1(C)C2CC=C(CO)C1C2 (racemic) [(±)-Myrtenol],4.67 ± 1.1
4,C=CC(=C)CCC=C(C)C [Myrcene],2 ± 4
5,CC(=O)OCCc1ccccc1 [2-Phenethyl acetate],-2 ± 4
6,CC(=O)OCCC(C)C [3-Methylbutyl acetate],-4 ± 4
7,C=CC(=C)C[C@@H](O)CC(C)C (racemic) [(±)-Ipsenol],1.33 ± 4.2
8,C=C1CCC2CC1C2(C)C (stereo not drawn) [(-)-β-Pinene],-3 ± 4.2
9,CC(C)[C@@]12CC[C@@](C)(O)[C@@H]1C2 [(+)-trans-4-Thujanol],-0.667 ± 3.1
10,C[C@]12CCC[C@](C)(OC1)O2 (racemic) [(±)-Frontalin],-2 ± 4
11,CC1=CCC2CC1C2(C)C (stereo not drawn) [(+)-α-Pinene],-2 ± 7.2
12,CCCCCC=O [Hexanal],0.667 ± 5
13,CCC/C=C/C=O [(E)-hex-2-enal],4 ± 10
14,CC1=CC(C)(C)C=C(O)C1=O [Lanierone],1.33 ± 5.8
15,C=C(C)C1CC=C(C)C(=O)C1 (racemic) [(±)-Carvone],2 ± 4
16,CC[C@H]1O[C@]2(C)CCC[C@H]1O2 (racemic) [(±)-exo-Brevicomin],-3.33 ± 4.2
17,CC1=CCC(=C(C)C)CC1 [Terpinolene],0 ± 3.5
18,CC1=CC(=O)[C@@H]2C[C@H]1C2(C)C [(-)-Verbenone],24.7 ± 25
19,C[C@H]1C(=O)C[C@H]2C[C@@H]1C2(C)C [(-)-Pinocamphone],2.67 ± 6.4
20,C=Cc1ccc(OC)cc1 [4-Vinyl anisole],0.667 ± 5

# From the supplement of paper PMC11577813, “Eurasian spruce bark beetle detects lanierone using a highly expressed specialist odorant receptor, present in several functional sensillum types” (BMC Biology, 2024)
